HP1b chromo inh – inhibitors of HP1-beta chromodomain binding to methylated histone tails. P83916. AlphaScreen HP1-beta / biotin-H3K9me3 peptide binding. Potency, µM (series often up to 114 µM), without a hit: at the highest dose activity change, negative = inhibition, actives largely listed as inhibitors. 0.56% of 390,000 active. AID 540317; note: nearly all actives have a fitted effect of over 70% in size
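Compound inhibition of the preformed complex between 50 nM HP1-beta and 50 nM biotinylated H3K9me3 peptide was read by AlphaScreen. Buffer was PBS pH 7.4 with 0.01% Tween-20. Incubations ran 30 min at room temperature, with 10 ug/mL donor/acceptor beads.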
JMJD2A Tudor – inhibitors of human JMJD2A Tudor domain. O75164. AlphaScreen JMJD2A-Tudor / H3K4me3 peptide binding. Potency, µM (series often up to 114 µM), for inactives: top-dose activity change, negative = inhibition, usual class: inhibitors. 4.4% of 390,000 active. AID 504339; note: % is set by controls: 0 for no effect and ±100 for the full control effect; nearly all actives have a fitted effect of over 50% in size
L3MBTL1 inh – blocks human L3MBTL1. AlphaScreen L3MBTL1–H3K9me1 peptide binding. Potency, µM (doses to about 57.1 µM), for the others: at the top dose activity, negative = inhibition, hits mostly inhibitors. 0.66% of 230,000 active; note: % is set by controls: 0 for no effect and ±100 for the full control effect; nearly all actives have a fitted effect of over 60% in size
Target sequence (Q9Y468 whole entry, looked up): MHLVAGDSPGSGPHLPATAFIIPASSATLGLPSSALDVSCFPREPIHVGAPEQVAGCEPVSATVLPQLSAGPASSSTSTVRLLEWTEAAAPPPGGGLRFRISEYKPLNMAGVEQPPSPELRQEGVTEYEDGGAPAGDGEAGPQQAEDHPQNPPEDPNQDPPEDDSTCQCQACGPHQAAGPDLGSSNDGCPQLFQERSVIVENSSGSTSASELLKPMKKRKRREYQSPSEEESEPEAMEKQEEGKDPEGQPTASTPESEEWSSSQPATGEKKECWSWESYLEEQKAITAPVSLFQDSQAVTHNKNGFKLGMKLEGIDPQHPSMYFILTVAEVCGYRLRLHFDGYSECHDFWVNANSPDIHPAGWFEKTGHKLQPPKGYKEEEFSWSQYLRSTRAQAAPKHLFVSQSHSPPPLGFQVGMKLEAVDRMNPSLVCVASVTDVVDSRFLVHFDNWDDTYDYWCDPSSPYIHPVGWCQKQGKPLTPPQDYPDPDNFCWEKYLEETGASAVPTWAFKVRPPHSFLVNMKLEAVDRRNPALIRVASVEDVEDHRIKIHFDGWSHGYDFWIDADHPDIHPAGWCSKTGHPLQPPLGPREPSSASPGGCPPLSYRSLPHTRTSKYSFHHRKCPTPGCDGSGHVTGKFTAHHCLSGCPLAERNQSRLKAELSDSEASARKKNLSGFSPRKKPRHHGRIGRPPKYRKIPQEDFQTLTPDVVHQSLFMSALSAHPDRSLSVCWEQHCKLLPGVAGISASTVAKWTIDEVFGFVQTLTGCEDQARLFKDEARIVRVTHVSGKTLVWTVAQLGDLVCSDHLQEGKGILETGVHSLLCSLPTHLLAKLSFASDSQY
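First, the protein-peptide complex forms for 30 min at room temperature (L3MBTL1 50 nM, biotinylated H3K9me1 peptide 75 nM). Next, compounds are pin-transferred and incubated 30 min. Finally, AlphaScreen beads are added and read after 30 min.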
BAZ2B inh – blocks human BAZ2B; Q9UIF8; AlphaScreen BAZ2B-H3K14Ac peptide displacement; Potency, µM (doses to about 114 µM), without a hit: at the highest dose activity change, negative = inhibition, hits mostly inhibitors; 4.4% of 360,000 active; note: % is set by controls: 0 for no effect and ±100 for the full control effect; nearly all actives have a fitted effect of over 60% in size
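AlphaScreen displacement: compounds (up to 110uM) incubated 30 min at room temperature with a preformed 50 nM BAZ2B/50 nM biotinylated H3K14Ac peptide complex in PBS pH 7.4 with Tween-20. Donor and acceptor beads at 10 ug/mL final added, 20 min light-protected before reading.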
G9a block – blocks human histone lysine methyltransferase G9a | G9a H3K9 monomethylation, AlphaScreen, 2 h | Potency, µM (titrated, usually from 102 µM), without a hit: at the highest dose activity, negative = inhibition, hits mostly inhibitors | AID 504332 | 8.8% of 350,000 active; note: % is set by controls: 0 for no effect and ±100 for the full control effect; nearly all actives have a fitted effect of over 75% in size
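G9a (20 nM) preincubated 15 min RT with compounds, then 500 nM biotinylated H3K9 peptide and 20 uM SAM added; 2 h RT reaction. Monomethyl-H3K9 product detected by AlphaScreen with anti-H3K9me1 antibody, streptavidin donor and anti-rabbit IgG acceptor beads.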
An asterisk follows results filed as active; ? = inconclusive; · = no result shown; [ ] = remark or other dose. Hits are enriched below; roughly 11% of the tested compounds scored in any of these assays. Calls come from the whole dose curve; as a rule, active = well fitted inhibition curve with a large enough effect; inconclusive = small, poorly fitted or top-dose-only effect; inactive = no such curve, though single readings can be large or run the other way. Potency is the fitted concentration of half-maximal effect.

SMILES | HP1b chromo inh | JMJD2A Tudor | L3MBTL1 inh | BAZ2B inh | G9a block
CCN(CCCNC(=O)COc1cc(=O)n(C)c2ccccc12)c1ccccc1 | -2% | ? | 2% | 13% | -10%[0.0925 µM]
COC(=O)c1cc(NC2c3ncccc3C(=O)N2Cc2ccccc2)cc(C(=O)OC)c1 (stereo not drawn) | 19% | -15% | 3% | -18% | 12%[2.33 µM]
O=C(CCNS(=O)(=O)c1ccccc1F)N1CCN(C/C=C/c2ccccc2)CC1 | 1% | -20% | -25% | 8% | -8%[0.501 µM]
CC(=O)c1cccc(NC(=O)CSc2n[nH]c(=O)n2C2CC2)c1 | 5% | -12% | 11% | · | ·
CCN1CCc2nc(SCC(=O)Nc3ccc(OC)cc3)c(C#N)cc2C1 | 22% | -13% | 2% | -2% | ?
CCSc1ncc(Cl)c(C(=O)Nc2ccc(S(=O)(=O)N3CCCCC3)cc2)n1 | 19% | -25% | · | -18% | -31%[59 µM]
O=C(Nc1nc(-c2ccccn2)cs1)c1cccc(S(=O)(=O)N2CCOCC2)c1 | 0% | 50µM* | ? | 28µM* | ?
CCc1ccc(NS(=O)(=O)c2ccc(-c3cc(C)no3)cc2)cc1 | 40% | -10% | · | -1% | -10%[59 µM]
C=CCNC(=O)C1CC(=O)N(c2ccc(OCC(=O)Nc3ccc(Cl)cc3)cc2)C1 (stereo not drawn) | 9% | 71µM* | · | 3% | 11%
Cc1ccc(C(=O)N/N=C\c2ccccn2)cn1 | 12% | 79µM* | 2% | ? | 25%
CN(CC(=O)Nc1cccc(F)c1)C(=O)/C=C/c1cn(Cc2ccccc2)nc1-c1cccnc1 | 18% | -27% | -7% | -10% | 50µM*
CCOc1ccccc1NS(=O)(=O)N(C)C | 13% | -10% | · | 0% | -16%
O=C(/C=C/c1ccncc1)c1ccc2c(c1)OCCO2 | 29% | -20% | -12% | -37% | 50µM*
O=C(c1ccc(F)cc1)c1cn(Cc2ccccc2)c2cc3c(cc2c1=O)OCO3 | 5% | -9% | · | -26% | 3%[59 µM]
COc1ccc(C(NC(C)=O)c2cc(Cl)c3cccnc3c2O)cc1OC (stereo not drawn) | 30% | 56µM* | -5% | 28µM* | 9%
CCOc1ccc(-c2cc(C(=O)N/N=C(\C)c3cccnc3)c3ccccc3n2)cc1 | 45% | -12% | · | ? | 35µM*
COC(=O)c1ccc(/C=C2\SC(=S)N(CCCC(=O)N3CCOCC3)C2=O)cc1 | 28% | -9% | · | · | ·
COc1ccccc1NC(=O)CN1CCN(C2c3ccccc3-c3ccccc32)CC1 | -7% | -30% | -5% | -37% | ·
O=C(O)COc1ccccc1C(Nc1cccnc1)c1cc(Cl)c2cccnc2c1O (stereo not drawn) | ? | 22µM* | · | 20µM* | 2.8µM*
COC(=O)c1ccc(OCC(O)CNCC(c2ccc(OC)cc2)N(C)C)c(OC)c1 (stereo not drawn) | -25% | 1.8µM* | · | 50µM* | ?
CN(C(=S)NC1=CCS(=O)(=O)C1)C1CCCCC1 | 32% | -5% | · | 0% | 10µM*
Cc1nc2ccc(NC3=NCCCCC3)cc2s1 | ? | 3.5µM* | 1% | ? | 5.6µM*
CNC(=O)c1c(NC(=O)c2ccco2)sc2c1CCCC2 | 42% | 5% | · | -6% | ·
Cn1c(SCC(=O)NC2CCCC2)nnc1-c1ccccn1 | 35% | -3% | · | ? | ·
O=[N+]([O-])c1ccccc1/C=C/C=N/n1c(-c2cc(-c3ccccc3)n[nH]2)n[nH]c1=S | 1% | 50µM* | ? | -32% | ·
CCCC(CCC)C(=O)Nc1nnc2n1CCS2 | 5%[57 µM] | ? | · | -7% | ?
Cc1ccc2oc(C(=O)Nc3nnc(CC(C)C)s3)cc(=O)c2c1 | 49% | -5% | · | -3% | 5%[59 µM]
Cc1ccc(S(=O)(=O)N2CCCOC2CNC(=O)C(=O)NCc2cccnc2)cc1 (stereo not drawn) | 26% | -7% | 1% | 4% | 27%[59 µM]
COC(=O)c1ccc2c(=O)n(NC(C)=O)c(=S)[nH]c2c1 | ? | 3.5µM* | · | 50µM* | ?
O=[N+]([O-])c1ccc2nc(NS(=O)(=O)c3ccc(Cl)cc3)sc2c1 | 7% | -33% | · | ? | 14µM*
